Results filed as inconclusive are left out. Entries that show only a call come without a potency. Calls of active or inactive are those of the source. The call rests on the fitted dose curve; in most records, active means well fitted cell-killing curve with a large enough effect; inconclusive means small, poorly fitted or top-dose-only effect, or effect the other way; inactive means no such curve, though single readings can be large or run the other way.
Potency means the concentration at half of the fitted maximal effect.

The test in a line: Quantitative highthroughput screen to assess conditional lethalithy of SEM cells grown in RPMI1640 with dialyzed fetal bovine serum (RPMI+ds) (AID 1963884). Further: nearly all actives have a fitted effect of over 35% in size. The note with it: SEM B-ALL cells, RPMI+dialyzed FBS, CellTiter-Glo viability, 48 h; series mostly up to 45.8 µM. From the text:
Assay Provider: Jason Cantor Ph.D.
Department of Biochemistry
University of Wisconsin-Madison, Madison, WI, USA
Chemical screening studies have identified drug sensitivities across hundreds of cancer cell lines but most putative therapeutics fail to translate. Discovery and development of drug candidates in models that more accurately reflect nutrient levels in human blood is a major challenge. Here we performed high-throughput screens in conventional versus Human Plasma-Like Medium (HPLM) to identify compounds that were "missed" when screening using the artificial culture condition. Sets of conditional anticancer compounds spanned phases of clinical development and included non-oncology drugs were assessed. […] We also traced conditional phenotypes for several chemotherapeutics to availability of HPLM-specific metabolites and confirmed others for compounds whose reported targets are encoded by nonessential genes. Our findings establish generalizable strategies for exploiting conditional lethality in HPLM to reveal therapeutic candidates and mechanisms of action in cancer cells.
Described herein are the results of each viability screens against three cell lines: NOMO1 (an acute myeloid leukemia cell line); P12-Ichikawa (a T-cell acute lymphoblastic leukemia); and SEM (a B-cell ALL). Each assay was screened using 3 different cell culture media: homemade human plasma-Like medium with 10% dialyzed fetal bovine serum (HPLM+ds); RPMI1640 with 10% untreated FBS and 5mM glucose (RPMI+s); and RPMI1640 with 10% dialyzed fetal bovine serum and 5 mM glucose (RPMI+ds).
PROTOCOL TABLE (as described by Inglese J, Shamu CE and Guy RK. 2007)
SEQUENCE No. (e.g., 1, 2, 3, etc.); […] (e.g., Cells, Incubation, Reagent, etc.); VALUE and DESCRIPTION.
1; Cells; 5 uL; white, solid bottom 1536-well Greiner assay plate.
2; Compounds; 23 nL; Kalypsis pin tool (Wako USA) equipped with a 1536-well pin head to transfer to the assay plates.
3; Incubation; 48 hours; 37C incubation.
4; Reagent; 3 uL; CellTiter Glo (Promega).
5; Incubation; 5 min, room temperature
6; Detection; Luminescence, Viewlux PerkinElmer.
NOTES (numbers refer to Sequence numbers above)
1. Briefly, 5 ul of cell reagent was dispensed using a Multidrop Combi Dispenser. The NOMO1 and SEM cells were plated at 500 cells/well and the P12-Ichikawa line at 1000 cells/well.
2. After seeding the cells, 23 nL of MIPE 4.1 library compounds (in DMSO) were added to each plate using a Kalypsys 1536 Pintool dispenser. Bortezomib at final concentration of […] and DMSO were added to each plate as positive and negative controls respectively. For each screen, MIPE 4.1 compounds were added over an eleven-point concentration range […] in 3-fold dilutions.
3. Each plate was covered with a stainless steel gasketed lid to prevent evaporation and incubated for 48 hour at 37C, 95% relative humidity, and 5% CO2.
4-5. Three microliter CellTilter-GloTM luminescent substrate mix (Promega) reagent was added to the assay plate and incubated at room temperature for 5 min.
6. The luminescence signal was measured using a ViewLux (PerkinElmer) multiplate reader with a 2 second exposure time per plate. Data for each compound were normalized as percent viability such that measurements for DMSO and the empty well controls in each plate were defined as 100% and 0%, respectively.
(In general: ATP-based viability assays read luminescence as a measure of living cells.)
Regarding `COC(=O)C1=C(C)NC(C)=C(C(=O)OC(C)C)C1c1cccc2nonc12` (stereo not given), the Potency result is “inactive”. To `CC(C)[C@H](N)C(=O)OCCOCn1cnc2c(=O)[nH]c(N)nc21` belongs “inactive”; to `CC[C@@H]1C(=O)N(C)c2cnc(Nc3ccc(C(=O)NC4CCC(N5CCN(CC6CC6)CC5)CC4)cc3OC)nc2N1C(C)C` (stereo not given in full), 0.059 µM (active); to `CN(C)c1nc(N(C)C)nc(N(C)C)n1`, “inactive”. In the case of `CC(C)N(C[C@H]1O[C@@H](n2cnc3c(N)ncnc32)[C@H](O)[C@@H]1O)C1CC(CCc2nc3ccc(C(C)(C)C)cc3[nH]2)C1` (stereo not given in full) it was 11.7 µM (active). Take `CCCCOCCOc1nc(-c2ccc(C(=O)O)c(F)c2)sc1C`: the Potency entry is “inactive”. In the case of `CN(C)CCCN=c1c2ccccc2n(C)c2[nH]c(=O)n(C)c(=O)c12` it was 9.35 µM (active); in that of `O=C1NC(O)CCN1[C@@H]1O[C@H](CO)[C@H](O)[C@H]1O` (stereo not given in full), “inactive”. Consider `CC(=O)c1c(C)c2cnc(Nc3ccc(N4CCNCC4)cn3)nc2n(C2CCCC2)c1=O`, for which the Potency is 5.26 µM (active). As for `CCCn1c(=O)c2[nH]c(C34CC5CC3C[C@@H](C5)C4)nc2n(CCC)c1=O`, the Potency result was “inactive”.

As for `COCCNCCCn1c(C(=O)CF)c(-c2ccc(C)cc2)c2c(N)ncnc21`, the Potency is 0.743 µM (active). To `CCOC(=O)C(C)(C)Oc1ccc(Cl)cc1` belongs “inactive”. To `COc1ncc(-c2ccc3c(Nc4cc(Oc5cc(F)cc(F)c5)cc(C(=O)O)c4)c(S(=O)(=O)NC4CC4)cnc3c2)c(OC)n1` belongs “inactive”.

Take `CCN(CC)CCOc1ccc(C(=C(Cl)c2ccccc2)c2ccccc2)cc1`: the Potency result was “inactive”. In the case of `Cc1cc(C(=O)N2CCN(c3cccc(Cl)c3)CC2)n(-c2ccccc2)n1` it was 1.87 µM (active). To `CC(N)C12CC3CC(CC(C3)C1)C2` (stereo not given) belongs “inactive”; to `OC(CN1CCC(Cc2ccc(F)cc2)CC1)c1ccc(Cl)cc1` (stereo not given), “inactive”. To `Cc1ccc2nc(NC(=O)CSc3nc4c(c(=O)n3-c3ccccc3)SCC4)sc2c1` belongs 20.9 µM (active); to `CON=C(C(=O)N[C@@H]1C(=O)N2C(C(=O)O)=C(CSC(=O)c3ccco3)CS[C@H]12)c1csc(N)n1`, “inactive”. `Cc1cc(C(=O)NOCCO)c(Nc2ccc(I)cc2F)n(C)c1=O`: the Potency is 0.0074 µM (active).

On to `NCCCC(N)(C(=O)O)C(F)F` (stereo not given), for which the Potency entry was “inactive”. In the case of `O=C1c2ccccc2-[n+]2ccc3c([nH]c4ccccc43)c21` it was 3.32 µM (active); in that of `C[C@@H](NCCCc1cccc(C(F)(F)F)c1)c1cccc2ccccc12`, “inactive”. In the case of `CC(C)(O)CNc1nc(Nc2ccnc(C(F)(F)F)c2)nc(-c2cccc(C(F)(F)F)n2)n1` it was 3.31 µM (active); in that of `CC(C)c1onc(-c2c(Cl)cccc2Cl)c1COc1ccc(C=Cc2cccc(C(=O)O)c2)c(Cl)c1`, “inactive”; in that of `CCOC(=O)C=C[C@H](C[C@@H]1CCNC1=O)NC(=O)[C@@H](CC(=O)[C@@H](NC(=O)c1cc(C)on1)C(C)C)Cc1ccc(F)cc1`, “inactive”. Regarding `Nc1ccn([C@@H]2CS[C@H](CO)O2)c(=O)n1`, the Potency result is “inactive”. To `CCCNC(=O)[C@H]1O[C@H]1C(=O)N[C@H](C(=O)N1CCC[C@@H]1C(=O)OC)C(C)CC` (stereo not given in full) belongs 16.6 µM (active); to `CCC1(C)CC(=O)NC1=O` (stereo not given), “inactive”.

In the case of `Cc1ccc(-n2nc(C(C)(C)C)cc2NC(=O)Nc2ccc(OCCN3CCOCC3)c3ccccc23)cc1`, the Potency is 9.35 µM (active). To `Cc1coc2c1C(=O)C(=O)c1c-2ccc2c1CCCC2(C)C` belongs “inactive”. In the case of `CC(=O)c1cnc2ccc(-c3cc(Cl)c(O)c(Cl)c3)nc2c1NC1CCC(CN(C)C)CC1` (stereo not given) it was 0.0588 µM (active). As for `COc1cccc2c1C(=O)c1c(O)c3c(c(O)c1C2=O)C[C@@](O)(C(C)=O)C[C@H]3O[C@H]1C[C@H](N)[C@H](O)[C@H](C)O1`, the Potency is 0.0833 µM (active). To `Cc1cc(Nc2cc(NC(=O)c3c(Cl)cccc3Cl)ccn2)nc(N)n1` belongs 1.05 µM (active); to `N#C[C@H]1C[C@H]2C[C@@H]2N1C(=O)[C@@H](N)C12CC3CC(CC(O)(C3)C1)C2`, “inactive”; to `CCc1cc(C(N)=S)ccn1`, 7.43 µM (active).

Turning to `CN1CCC[C@H]1CCO[C@](C)(c1ccccc1)c1ccc(Cl)cc1`, the Potency entry is “inactive”.

For the compound `CCOC(=O)[C@H]1O[C@H]1C(=O)N[C@@H](CC(C)C)C(=O)NCCC(C)C`, the Potency result was “inactive”. To `CC[C@]1(O)C[C@H]2CN(CCC3=c4ccccc4=N[C]3[C@@](C(=O)OC)(c3cc4c(cc3OC)N(C)[C@H]3[C@@](O)(C(N)=O)[C@H](O)[C@]5(CC)C=CCN6CC[C@]43[C@@H]65)C2)C1` belongs 0.118 µM (active); to `Cn1cc(C=CC(=O)c2cccc(F)c2)cc1C=CC(=O)NO`, “inactive”.

The values above are taken from PubChem BioAssay (NCATS).
